According to PubChem BioAssay AID1986 (Sanford-Burnham Center for Chemical Genomics, 2009):
Among all 290,000 compounds or so, about 890 (0.31%) were called active. Rule as the data show it: active = inhibition mostly above about 52% (no sharp cut-off); inactive = mostly below about 76%. Shown is part of a subset that was picked to be rich in actives.

Test: inhibitors of HIV fusion peptide binding, primary screen, biochemical, uHTS, fluorescence dequenching (AID 1986)
Details: cell-free peptide binding, 30 min, stronger effect = higher value
[1] = measured here: repeat confirmation average inhibition, at 18.6 µM

Row | Compound | inhibition (at 20 µM) | inhibition [1]
1 | O=C(CCCN1C(=O)/C(=C/c2ccco2)SC1=S)Nc1cccc(C(=O)O)c1 | 59.9% (inactive) | 12.3%
2 | CC1=NN(c2ccc(C)cc2)C(=O)/C1=C/c1ccc(-c2cc([N+](=O)[O-])ccc2O)o1 | 45.2% (inactive) | 
3 | O=C(O)c1cccc(Cn2c(Cl)c(/C=N/NC(=O)c3ccccc3O)sc2=O)c1 | 28.1% (inactive) | 
4 | COC(=O)c1ccc2c(c1)C(C)(C)C(/C=C/c1ccc(O)cc1)=[N+]2C | 111% (active) | 
5 | C=Cc1ccc(C(=O)NC2CCCN(Cc3ccccc3F)C2)cc1 (stereo not given) | 1.1% (inactive) | 
6 | C(=N\NC1=Nc2cccc3cccc1c23)/c1ccccc1 | 20.5% (inactive) | 
7 | N#C/C(=C\c1ccc(N2CCCCC2)o1)C(=O)Nc1cccc(Br)c1 | 21.6% (inactive) | 
8 | CCN(CC)c1ccc2cc(/C(N)=N/NC(=O)c3cccs3)c(=O)oc2c1 | 99.5% (active) | 53.8%
9 | N#C/C(=C\c1ccc(N2CCOCC2)o1)c1nc2ccccc2[nH]1 | 48.3% (inactive) | 
10 | O=C(CC1Nc2cccc3cccc(c23)NC1=O)Nc1ccc(F)cc1 (stereo not given) | 59.6% (inactive) | -0.8%
11 | NC(=O)C1=C[C@H](c2ccc(C(F)(F)F)cc2)C[C@H](OCCCCO)O1 | -0.7% (inactive) | 
12 | O=C(Nc1cccc(Oc2ccc(C(=O)O)c(C(=O)O)c2)c1)c1ccc(-c2ccccc2)cc1 | 75.5% (active) | 
13 | CCOC(=O)C1CCN(C(=O)Nc2ccc3nc(C)c(C)nc3c2)CC1 | 0.1% (inactive) | 
14 | CC(C)(C)c1ccc(C(=O)Nc2cccc3ncccc23)cc1 | 62% (active) | 65.1%
15 | COCCCn1c(=O)/c(=C\c2ccccc2OC(C)C)s/c1=C(/C#N)C(=O)Nc1ccc(C(=O)O)cc1 | 77.3% (active) | 
16 | Cc1[nH]n(-c2ncc(-c3ccc(Cl)cc3)s2)c(=O)c1C(c1ccc(Cl)cc1)C(C#N)C#N (stereo not given) | 48.5% (inactive) | 
17 | O=S(=O)(NCc1ccccc1F)NCc1ccccc1F | -1.9% (inactive) | 
18 | CCc1nnc(NC(=O)C2Cc3ccccc3C(=O)O2)s1 (stereo not given) | -3.6% (inactive) | 
19 | O=C(NN=C1C2CC3CC(C2)CC1C3)c1cccc(S(=O)(=O)N2CCOCC2)c1 | 2.1% (inactive) | 
20 | COC(=O)C1=NN(c2ccc(OC)cc2)C2C(=O)N(c3ccccc3OC)C(=O)C12 (stereo not given) | -0.7% (inactive) | 
21 | N#C/C(=C\c1ccc(N2CCOCC2)o1)C(=O)NC1CCCCC1 | 66.5% (active) | 55.2%
22 | CCN1CCN(S(=O)(=O)CC2(C)C3CCC2(C)C(=O)C3Br)CC1 (stereo not given) | -1.8% (inactive) | 
23 | Cc1ccc2c(c1)N(CCC(=O)NCCCOC(C)C)C(=O)C(C)O2 (stereo not given) | -1.1% (inactive) | 
24 | O=C(Nc1cccc(C(=O)Nc2ccc(Cl)cn2)c1)c1ccccc1 | 7.8% (inactive) | 

Row | Compound | inhibition (at 20 µM) | inhibition [1]
25 | Cc1ccc(-c2c(C(=O)Nc3ccccc3C)c(C)[nH]c(=S)c2C#N)o1 | 33.1% (inactive) | 
26 | CC(NC(=O)c1ccc2c(c1)OCO2)c1ccccc1 (stereo not given) | 0.3% (inactive) | 
27 | CNc1ccc(Br)cc(C(=O)/C=C/c2cccc(Cl)c2Cl)c1=O | 61.9% (inactive) | 4.3%
28 | NC(=S)Nc1cc2ccccc2c2ccccc12 | -2.7% (inactive) | 
29 | O=[N+]([O-])c1cc(/C=N\Nc2nccs2)ccc1O | 71.1% (active) | 
30 | CC(C)(C)c1cc(C(=O)C[n+]2ccc(C(=O)NCCCO)cc2)cc(C(C)(C)C)c1O | -4% (inactive) | 
31 | Cc1ccc(OCC(=O)N/N=C\c2ccc(C)o2)c(C)c1 | 0.1% (inactive) | 
32 | O=C(/C=C/c1ccco1)Nc1ccccn1 | 33.3% (inactive) | 
33 | O=C(Nc1ccnn1C1CCN(Cc2ccc(Cl)cc2)CC1)C1CCCC1 | 1.4% (inactive) | 
34 | Cc1ccc(S(=O)(=O)/N=C2/NC(=O)/C(=C/c3ccccn3)S2)cc1 | 13% (inactive) | 
35 | COc1cc(/C=C2/C(=O)NN(c3ccccc3)C2=O)cc(Br)c1O | 34.5% (inactive) | 
36 | CC(/C=C1\SC(=S)N(CCCC(=O)Nc2ccc(C(=O)O)c(O)c2)C1=O)=C\c1ccccc1 | 56.9% (active) | 
37 | CN1C(=O)S/C(=C/c2cccn2-c2cccc(C(=O)O)c2)C1=O | 1.9% (inactive) | 
38 | CN(C)c1nc(N)c([N+](=O)[O-])c(NCc2ccccc2)n1 | -1.3% (inactive) | 
39 | O=C(NCc1ccccc1Cl)NCc1ccccc1Cl | 1% (inactive) | 
40 | COc1cc(/C=C2/C(=O)NN(c3cccc(C)c3)C2=O)cc([N+](=O)[O-])c1O | 30.3% (inactive) | 
41 | Cc1nonc1OCCNC(=O)C12CC3CC(CC(C3)C1)C2 | 0.6% (inactive) | 
42 | O=C1Nc2ccccc2OC1CC(=O)N1CCCC1 (stereo not given) | -2.7% (inactive) | 
43 | CCSc1nnc(-c2sc3nnc(-c4ccccc4)c(-c4ccccc4)c3c2N)o1 | 98.4% (active) | 
44 | O=C1S/C(=C\C=C\c2ccco2)C(=O)N1c1ccc(O)cc1 | 78.1% (active) | 
45 | Cc1[nH]n(-c2ncc(-c3ccccc3)s2)c(=O)c1C(c1ccc(Br)cc1)C(C#N)C#N (stereo not given) | 57.3% (inactive) | 40.9%
46 | COc1ccc(Cl)cc1Nc1nc(C)nc2c1nnn2Cc1ccccc1 | -1% (inactive) | 
47 | O=c1cc2oc3cc(O)c(O)cc3c(-c3ccccc3[N+](=O)[O-])c-2cc1O | 34.3% (inactive) | 
48 | Cc1cccc(NC(=O)c2ccc(NCCc3ccccc3)c([N+](=O)[O-])c2)c1 | 96.9% (active) | 58.9%

Row | Compound | inhibition (at 20 µM) | inhibition [1]
49 | CC(C)CC(C(=O)O)N1C(=O)C2C3c4ccccc4C(c4ccccc43)[C@@H]2C1=O (stereo not given in full) | -0.8% (inactive) | 
50 | CCOC1OC2C(CO)OC(n3cnc4c(N)ncnc43)C2O1 (stereo not given) | 1.6% (inactive) | 
51 | CN(C)c1ncc(/C=C2/C(=O)NC(=S)N(C3CCCCC3)C2=O)cn1 | 32.3% (inactive) | 
52 | CC(C)N(C(=O)Cn1cc(S(=O)(=O)CC(=O)NC2CCCCC2)c2ccccc21)C(C)C | -0.7% (inactive) | 
53 | CCOC(=O)/C(=C/C=C1\Sc2ccccc2N1CC)C(C)=O | 114% (active) | 145%
54 | Cc1ccc(C(=O)/C=C/c2ccc(-c3ccccc3[N+](=O)[O-])o2)cc1 | 35.4% (inactive) | 
55 | O=C1N/C(=N\S(=O)(=O)Cc2ccccc2)S/C1=C/c1cc([N+](=O)[O-])ccc1O | 69.6% (active) | 
56 | Cc1ccc(C(=O)OCC(=O)N(C)C2CCS(=O)(=O)C2)cc1[N+](=O)[O-] (stereo not given) | -0.5% (inactive) | 
57 | Cc1ccccc1C1=N/C(=C/c2cccs2)C(=O)O1 | 4.6% (inactive) | 
58 | Cc1ccc(-c2csc(NCCn3c(C(F)(F)F)nc4ccccc43)n2)cc1 | 1.7% (inactive) | 
59 | Cc1ccc(S(=O)(=O)NC(=O)c2ccc(Br)o2)c(C)c1 | -0.8% (inactive) | 
60 | O=C(OCCN1C(=O)c2cccc3c(N4CCOCC4)ccc(c23)C1=O)c1ccc(Cl)cc1 | 149% (inactive) | 
61 | CCOC(=O)/C(C#N)=C/c1ccc(N2CCN(C)CC2)cc1 | 7.2% (inactive) | 
62 | CC(C(=O)N(C)C1CCS(=O)(=O)C1)N1C(=O)/C(=C/c2ccco2)SC1=S (stereo not given) | 24.8% (inactive) | 
63 | CC(=O)c1cc(NC(=O)c2cccc(C(F)(F)F)c2)c(=O)oc1C | 0.8% (inactive) | 
64 | CCOc1cc(/C=C2/C(=N)N3C(=NC2=O)SN=C3S(C)(=O)=O)ccc1OC(=O)c1ccco1 | 44.6% (inactive) | 
65 | Cc1ccc(N2C(=O)/C(=C\c3ccco3)SC2=S)cc1 | 71.5% (inactive) | -1.2%
66 | CCCN1C=CC(=C/C=C(\C#N)C(=O)OCC)C=C1 | 0.7% (inactive) | 
67 | COc1ccc(NC(=O)c2ccccc2NS(=O)(=O)c2ccc(C)cc2)c([N+](=O)[O-])c1 | 1.8% (inactive) | 
68 | O=C1c2ccsc2SCCN1Cc1c(F)cccc1Cl | -0.5% (inactive) | 
69 | COc1ccc(N2CC(O)=C(c3n(C)c4ccccc4[n+]3C)C2=N)cc1 | 1.6% (inactive) | 
70 | CC(CCC(=O)O)C1CC[C@H]2C3CCC4CC(=O)CCC4(C)[C@H]3CC(=O)C12C (stereo not given in full) | -1.2% (inactive) | 
71 | CC1(C)OC(=O)C(=Cc2ccc(-c3ccc(Cl)c(C(=O)O)c3)o2)C(=O)O1 | 36.9% (inactive) | 
72 | COc1ccc(NC(=O)/C(C#N)=C\c2ccc(N3CCOCC3)o2)cc1 | 149% (inactive) | 

Row | Compound | inhibition (at 20 µM) | inhibition [1]
73 | COc1ccccc1OCC(=O)Nc1ccc(S(=O)(=O)Nc2onc(C)c2C)cc1 | -0.4% (inactive) | 
74 | COc1ccc(/C=N/N=C2/NC(=O)C(CC(=O)O)S2)cc1OCc1ccc(Cl)cc1Cl (stereo not given) | 50.6% (inactive) | 47.2%
75 | O=C1NC(=Nc2ccccc2)/C(=C/c2ccco2)S1 | 47.9% (inactive) | 
76 | CC(=O)Oc1ccc(/C=N/NC2=NS(=O)(=O)c3ccccc32)cc1 | 0.3% (inactive) | 
77 | O=C1NC(=Nc2ccc3ccccc3c2)S/C1=C/c1ccco1 | 54.8% (active) | 
78 | CC(C)C(=O)Nc1ccc([N+](=O)[O-])cc1Br | 1.2% (inactive) | 
79 | O=c1/c(=C/c2ccc(O)c([N+](=O)[O-])c2)sc2nc3ccccc3n12 | 50.3% (active) | 
80 | CCOC(=O)c1c(-c2ccc(OC)cc2)csc1/N=C/C1C(=O)CCCC1=O | 52.3% (inactive) | 2.2%
81 | Cc1[nH]c2ccccc2c1/C=C/c1cc[n+](C)cc1 | 144% (inactive) | 
82 | Cc1ccc(SCCNCc2ccco2)cc1 | 0.3% (inactive) | 
83 | COC(=O)c1cc(=O)c2cccc(OC)c2[nH]1 | -2.4% (inactive) | 
84 | Cc1cc(N2CCCC2)ccc1/C=C1\NC(=S)N(C)C1=O | 94.7% (active) | 
85 | Cc1cccc(Oc2cc([N+](=O)[O-])cc3c2C(=O)Nc2ccccc2O3)c1 | 46.8% (inactive) | 
86 | COc1ccccc1N1C(=N)S/C(=C\c2ccc(-c3ccccc3C(=O)O)o2)C1=O | 54% (active) | 
87 | CCS(=O)(=O)C1=NSC2=NC(=O)/C(=C\c3ccc(OC(=O)c4ccco4)c(OC)c3)C(=N)N21 | 20.4% (inactive) | 
88 | COC(=O)[C@H](Cc1ccccc1)NC(=O)N1Cc2ccccc2C[C@H]1C(=O)OC | 1.3% (inactive) | 
89 | O=C(NCCCCc1ccccc1)C1CCCC1 | -0.4% (inactive) | 
90 | COc1cccc2c(C)c(C(=O)O)[nH]c12 | 67.9% (active) | 
91 | O=C(CC1Sc2ccccc2NC1=O)NCc1cccc(Cl)c1 (stereo not given) | 1% (inactive) | 
92 | O=C(Cn1cnc2c(nnn2Cc2ccc(F)cc2)c1=O)Nc1cccc(F)c1 | 3.6% (inactive) | 
93 | O=c1ccc(C(F)(F)F)cn1Cc1cc(=O)n2cc(Br)ccc2n1 | 1.6% (inactive) | 
